Key:
Experiment in all cases: phage ELISA signal ratio (GST-PRM binding over GST background); higher = stronger binding of peptide-phage to the PRM
[1] = molecular target: ARPC3 1-178 P21-Arc (domain begin residue: 1, domain end residue: 178), O15145
Method: (§1)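 Phage-displayed random hexadecapeptides (Cys-free, flanked by invariant Gly linkers, fused to the M13 P8 major coat protein) were selected over 5 rounds against GST-fused human PRM domains. Individual clones from rounds 4-5 were tested by phage ELISA, and positive clones binding the target but not GST were sequenced. Values are the ELISA signal ratio of target over background (GST); the background signal is given separately.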

[2] = molecular target: T1, ARID4A 568-634 Tudor-knot (domain begin residue: 568, domain end residue: 634), P29374
T1 chain: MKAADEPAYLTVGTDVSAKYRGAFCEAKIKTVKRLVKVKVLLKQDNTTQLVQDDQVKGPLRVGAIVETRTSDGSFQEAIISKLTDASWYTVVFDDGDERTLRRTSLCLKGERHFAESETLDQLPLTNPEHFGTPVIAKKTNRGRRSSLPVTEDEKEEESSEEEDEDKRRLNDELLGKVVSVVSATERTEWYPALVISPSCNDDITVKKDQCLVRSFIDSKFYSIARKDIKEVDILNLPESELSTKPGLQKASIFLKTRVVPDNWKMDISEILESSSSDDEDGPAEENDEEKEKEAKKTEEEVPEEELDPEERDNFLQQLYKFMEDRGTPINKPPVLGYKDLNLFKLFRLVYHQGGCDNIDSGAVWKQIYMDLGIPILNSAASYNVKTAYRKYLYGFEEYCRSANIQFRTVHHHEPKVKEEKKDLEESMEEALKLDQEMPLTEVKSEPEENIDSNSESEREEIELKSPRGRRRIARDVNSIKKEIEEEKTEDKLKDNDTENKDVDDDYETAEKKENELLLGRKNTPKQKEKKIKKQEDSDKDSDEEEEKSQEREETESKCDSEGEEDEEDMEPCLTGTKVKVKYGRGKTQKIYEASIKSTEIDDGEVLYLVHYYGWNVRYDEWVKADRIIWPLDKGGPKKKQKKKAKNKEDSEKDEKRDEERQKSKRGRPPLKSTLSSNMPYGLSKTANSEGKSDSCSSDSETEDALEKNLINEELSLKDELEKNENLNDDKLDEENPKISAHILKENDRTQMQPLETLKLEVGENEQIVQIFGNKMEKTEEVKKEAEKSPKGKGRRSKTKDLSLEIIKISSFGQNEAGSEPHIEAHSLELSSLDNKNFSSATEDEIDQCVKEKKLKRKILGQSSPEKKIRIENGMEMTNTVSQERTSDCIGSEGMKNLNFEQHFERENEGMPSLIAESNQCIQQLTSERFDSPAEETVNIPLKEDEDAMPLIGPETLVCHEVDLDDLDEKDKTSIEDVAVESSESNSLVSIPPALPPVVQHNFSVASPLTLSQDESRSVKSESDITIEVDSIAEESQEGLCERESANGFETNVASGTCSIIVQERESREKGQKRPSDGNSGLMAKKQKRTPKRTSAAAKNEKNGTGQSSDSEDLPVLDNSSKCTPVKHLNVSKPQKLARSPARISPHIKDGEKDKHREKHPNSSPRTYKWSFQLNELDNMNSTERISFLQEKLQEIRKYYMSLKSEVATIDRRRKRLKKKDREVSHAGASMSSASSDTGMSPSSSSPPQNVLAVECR
Method: as §1

[3] = molecular target: KMT2C 1055-1137 PHD (domain begin residue: 1055, domain end residue: 1137)
Method: as §1

[4] = molecular target: T2, LBR 1-67 LBR_tudor (domain begin residue: 1, domain end residue: 67), Q14739
T2 chain: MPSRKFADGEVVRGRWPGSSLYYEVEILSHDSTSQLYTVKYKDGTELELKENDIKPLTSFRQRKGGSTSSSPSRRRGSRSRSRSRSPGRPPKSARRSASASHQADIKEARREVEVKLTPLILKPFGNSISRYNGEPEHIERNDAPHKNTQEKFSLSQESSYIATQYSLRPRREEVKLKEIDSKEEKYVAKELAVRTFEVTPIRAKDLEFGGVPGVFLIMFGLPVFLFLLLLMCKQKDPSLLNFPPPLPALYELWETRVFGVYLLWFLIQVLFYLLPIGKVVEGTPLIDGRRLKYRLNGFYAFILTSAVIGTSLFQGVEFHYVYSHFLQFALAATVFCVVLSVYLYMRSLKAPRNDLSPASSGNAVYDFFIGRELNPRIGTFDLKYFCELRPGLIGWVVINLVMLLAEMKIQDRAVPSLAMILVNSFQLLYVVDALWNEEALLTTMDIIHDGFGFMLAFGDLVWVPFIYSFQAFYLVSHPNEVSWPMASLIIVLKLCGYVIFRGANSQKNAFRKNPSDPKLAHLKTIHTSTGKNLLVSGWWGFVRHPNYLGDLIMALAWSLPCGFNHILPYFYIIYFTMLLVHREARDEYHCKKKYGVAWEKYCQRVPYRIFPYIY
Method: as §1

[5] = molecular target: PAF1 165-376 Paf1 (domain begin residue: 165, domain end residue: 376), Q8N7H5
Method: as §1

[6] = molecular target: RBBP8 722-897 SAE2 (domain begin residue: 722, domain end residue: 897), Q99708
Chain of RBBP8 722-897 SAE2 (domain begin residue: 722, domain end residue: 897), Q99708 (Q99708 whole entry): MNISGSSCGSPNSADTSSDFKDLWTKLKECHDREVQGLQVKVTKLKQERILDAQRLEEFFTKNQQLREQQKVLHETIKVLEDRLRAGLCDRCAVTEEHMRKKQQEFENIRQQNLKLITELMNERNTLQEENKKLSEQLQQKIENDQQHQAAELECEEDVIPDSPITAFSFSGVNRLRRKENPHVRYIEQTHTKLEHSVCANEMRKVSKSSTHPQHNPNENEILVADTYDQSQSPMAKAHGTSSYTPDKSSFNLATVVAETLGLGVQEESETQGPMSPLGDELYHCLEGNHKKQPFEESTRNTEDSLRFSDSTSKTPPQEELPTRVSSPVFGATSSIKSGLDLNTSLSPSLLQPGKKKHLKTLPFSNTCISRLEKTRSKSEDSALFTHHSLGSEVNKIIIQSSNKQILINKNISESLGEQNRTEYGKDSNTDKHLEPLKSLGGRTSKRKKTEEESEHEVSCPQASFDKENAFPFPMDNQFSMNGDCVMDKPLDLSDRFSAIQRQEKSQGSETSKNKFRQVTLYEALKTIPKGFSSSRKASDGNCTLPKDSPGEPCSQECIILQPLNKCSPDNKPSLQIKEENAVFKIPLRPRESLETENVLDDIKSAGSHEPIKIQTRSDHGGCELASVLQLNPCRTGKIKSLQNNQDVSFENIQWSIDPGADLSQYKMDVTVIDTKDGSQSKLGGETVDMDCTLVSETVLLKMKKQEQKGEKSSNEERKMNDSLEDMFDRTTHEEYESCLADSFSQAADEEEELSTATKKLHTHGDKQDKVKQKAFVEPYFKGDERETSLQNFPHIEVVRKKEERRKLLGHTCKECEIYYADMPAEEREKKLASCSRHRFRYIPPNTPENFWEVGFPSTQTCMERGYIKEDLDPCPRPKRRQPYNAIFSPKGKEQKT
Method: as §1

[7] = molecular target: SETD1A 2-220 RRM_1 (domain begin residue: 2, domain end residue: 220), O15047
Chain of SETD1A 2-220 RRM_1 (domain begin residue: 2, domain end residue: 220), O15047 (O15047 whole entry): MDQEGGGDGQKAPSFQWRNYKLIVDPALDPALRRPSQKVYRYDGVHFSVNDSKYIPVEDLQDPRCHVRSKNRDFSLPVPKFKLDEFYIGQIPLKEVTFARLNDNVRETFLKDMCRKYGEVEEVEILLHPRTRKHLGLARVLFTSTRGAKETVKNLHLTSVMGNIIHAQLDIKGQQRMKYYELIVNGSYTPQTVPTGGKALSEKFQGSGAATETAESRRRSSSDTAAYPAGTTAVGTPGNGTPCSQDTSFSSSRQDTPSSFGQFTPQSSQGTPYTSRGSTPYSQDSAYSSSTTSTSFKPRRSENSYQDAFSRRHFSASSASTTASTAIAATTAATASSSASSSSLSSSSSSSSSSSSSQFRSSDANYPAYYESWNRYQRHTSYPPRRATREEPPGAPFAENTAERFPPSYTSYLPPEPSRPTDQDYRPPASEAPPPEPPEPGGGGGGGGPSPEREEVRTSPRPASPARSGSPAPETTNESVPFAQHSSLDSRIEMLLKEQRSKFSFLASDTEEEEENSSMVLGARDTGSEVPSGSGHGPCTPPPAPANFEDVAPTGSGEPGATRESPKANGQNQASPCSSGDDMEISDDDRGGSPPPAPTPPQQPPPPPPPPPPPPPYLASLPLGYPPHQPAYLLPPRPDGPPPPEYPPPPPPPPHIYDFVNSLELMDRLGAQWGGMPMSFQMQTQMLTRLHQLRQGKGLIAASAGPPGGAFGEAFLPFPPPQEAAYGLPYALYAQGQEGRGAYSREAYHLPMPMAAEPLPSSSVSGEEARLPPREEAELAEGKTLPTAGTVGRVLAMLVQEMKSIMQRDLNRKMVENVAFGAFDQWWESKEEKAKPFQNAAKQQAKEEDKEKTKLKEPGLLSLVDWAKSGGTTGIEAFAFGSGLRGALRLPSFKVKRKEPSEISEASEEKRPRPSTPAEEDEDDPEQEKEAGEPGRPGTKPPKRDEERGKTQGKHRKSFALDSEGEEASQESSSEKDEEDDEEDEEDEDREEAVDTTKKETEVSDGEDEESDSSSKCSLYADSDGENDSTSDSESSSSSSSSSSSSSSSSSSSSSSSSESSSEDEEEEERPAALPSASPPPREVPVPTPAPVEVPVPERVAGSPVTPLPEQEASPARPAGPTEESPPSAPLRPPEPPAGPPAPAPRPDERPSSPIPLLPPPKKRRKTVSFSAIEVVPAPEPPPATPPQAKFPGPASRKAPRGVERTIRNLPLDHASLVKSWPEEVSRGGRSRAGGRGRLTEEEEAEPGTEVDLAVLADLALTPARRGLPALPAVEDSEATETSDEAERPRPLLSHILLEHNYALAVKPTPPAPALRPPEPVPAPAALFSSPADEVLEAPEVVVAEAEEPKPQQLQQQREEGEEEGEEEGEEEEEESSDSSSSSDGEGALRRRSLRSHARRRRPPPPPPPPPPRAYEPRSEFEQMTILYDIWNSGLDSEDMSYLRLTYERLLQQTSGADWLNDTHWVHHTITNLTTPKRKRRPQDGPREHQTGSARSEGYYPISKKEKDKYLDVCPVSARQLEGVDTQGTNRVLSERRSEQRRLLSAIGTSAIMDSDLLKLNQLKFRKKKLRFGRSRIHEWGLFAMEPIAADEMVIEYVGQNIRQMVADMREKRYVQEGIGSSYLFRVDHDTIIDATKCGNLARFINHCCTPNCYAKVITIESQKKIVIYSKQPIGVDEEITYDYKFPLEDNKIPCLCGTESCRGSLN
Method: as §1

[8] = molecular target: T3, SND1 650-910 TUDOR+SNase (domain begin residue: 650, domain end residue: 910), Q7KZF4
T3 chain: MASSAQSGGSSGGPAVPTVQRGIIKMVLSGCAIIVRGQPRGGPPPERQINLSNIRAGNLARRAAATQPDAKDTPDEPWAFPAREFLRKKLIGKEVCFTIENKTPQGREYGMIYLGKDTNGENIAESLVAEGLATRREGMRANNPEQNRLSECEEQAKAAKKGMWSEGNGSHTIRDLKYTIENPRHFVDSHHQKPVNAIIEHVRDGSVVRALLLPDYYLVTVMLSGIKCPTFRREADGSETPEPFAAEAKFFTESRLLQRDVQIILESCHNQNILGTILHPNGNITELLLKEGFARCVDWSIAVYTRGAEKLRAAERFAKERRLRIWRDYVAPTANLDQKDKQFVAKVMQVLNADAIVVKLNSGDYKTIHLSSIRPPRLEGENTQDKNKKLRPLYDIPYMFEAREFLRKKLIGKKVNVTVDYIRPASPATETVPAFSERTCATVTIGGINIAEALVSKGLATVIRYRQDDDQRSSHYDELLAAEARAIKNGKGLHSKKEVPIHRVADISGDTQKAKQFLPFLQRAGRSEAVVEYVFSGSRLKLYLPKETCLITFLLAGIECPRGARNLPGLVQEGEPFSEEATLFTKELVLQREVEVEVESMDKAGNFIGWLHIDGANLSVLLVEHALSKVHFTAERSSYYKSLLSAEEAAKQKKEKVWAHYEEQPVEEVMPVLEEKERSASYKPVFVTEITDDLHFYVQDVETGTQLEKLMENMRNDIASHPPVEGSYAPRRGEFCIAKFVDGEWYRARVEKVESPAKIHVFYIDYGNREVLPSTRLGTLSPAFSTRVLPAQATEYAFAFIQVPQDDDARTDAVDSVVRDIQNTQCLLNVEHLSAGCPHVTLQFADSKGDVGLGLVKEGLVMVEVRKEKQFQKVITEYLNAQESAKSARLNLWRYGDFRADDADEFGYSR
Method: as §1

[9] = molecular target: T4, TDRD1 261-449 TUDOR (domain begin residue: 261, domain end residue: 449), Q9BXT4
T4 chain: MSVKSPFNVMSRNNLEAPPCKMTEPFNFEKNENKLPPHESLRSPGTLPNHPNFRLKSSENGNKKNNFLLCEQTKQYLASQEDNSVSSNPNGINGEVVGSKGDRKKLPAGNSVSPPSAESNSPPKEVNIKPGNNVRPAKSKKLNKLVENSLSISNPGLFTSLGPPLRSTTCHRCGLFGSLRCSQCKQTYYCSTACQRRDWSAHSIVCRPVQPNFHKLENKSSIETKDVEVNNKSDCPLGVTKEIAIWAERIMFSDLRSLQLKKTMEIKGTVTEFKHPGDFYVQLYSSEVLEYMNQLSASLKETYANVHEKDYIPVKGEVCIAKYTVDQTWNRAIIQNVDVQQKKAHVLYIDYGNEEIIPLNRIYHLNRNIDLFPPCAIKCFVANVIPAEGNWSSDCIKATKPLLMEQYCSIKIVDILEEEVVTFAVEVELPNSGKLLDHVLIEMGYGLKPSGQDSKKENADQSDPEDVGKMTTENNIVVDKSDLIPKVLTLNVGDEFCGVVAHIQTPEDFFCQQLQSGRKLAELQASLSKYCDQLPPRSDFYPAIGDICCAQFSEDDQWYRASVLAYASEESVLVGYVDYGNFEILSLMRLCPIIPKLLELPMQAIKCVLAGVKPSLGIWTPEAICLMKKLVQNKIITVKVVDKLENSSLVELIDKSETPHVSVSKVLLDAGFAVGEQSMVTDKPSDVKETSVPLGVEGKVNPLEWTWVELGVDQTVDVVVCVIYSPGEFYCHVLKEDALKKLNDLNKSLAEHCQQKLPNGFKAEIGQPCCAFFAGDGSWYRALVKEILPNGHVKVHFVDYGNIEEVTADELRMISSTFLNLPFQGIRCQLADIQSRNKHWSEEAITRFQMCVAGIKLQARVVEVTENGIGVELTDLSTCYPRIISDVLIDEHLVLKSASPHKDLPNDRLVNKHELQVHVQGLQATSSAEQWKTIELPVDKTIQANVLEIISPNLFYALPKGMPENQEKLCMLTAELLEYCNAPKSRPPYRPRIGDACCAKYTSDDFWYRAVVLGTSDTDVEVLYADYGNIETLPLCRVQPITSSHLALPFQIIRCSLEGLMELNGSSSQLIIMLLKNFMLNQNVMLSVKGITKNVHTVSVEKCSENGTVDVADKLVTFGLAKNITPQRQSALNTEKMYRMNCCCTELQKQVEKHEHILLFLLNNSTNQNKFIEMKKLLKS
Method: as §1

[10] = molecular target: T5, ZGPAT 120-268 zf-CCCH+TUDOR (domain begin residue: 120, domain end residue: 268), Q8N5A5
T5 chain: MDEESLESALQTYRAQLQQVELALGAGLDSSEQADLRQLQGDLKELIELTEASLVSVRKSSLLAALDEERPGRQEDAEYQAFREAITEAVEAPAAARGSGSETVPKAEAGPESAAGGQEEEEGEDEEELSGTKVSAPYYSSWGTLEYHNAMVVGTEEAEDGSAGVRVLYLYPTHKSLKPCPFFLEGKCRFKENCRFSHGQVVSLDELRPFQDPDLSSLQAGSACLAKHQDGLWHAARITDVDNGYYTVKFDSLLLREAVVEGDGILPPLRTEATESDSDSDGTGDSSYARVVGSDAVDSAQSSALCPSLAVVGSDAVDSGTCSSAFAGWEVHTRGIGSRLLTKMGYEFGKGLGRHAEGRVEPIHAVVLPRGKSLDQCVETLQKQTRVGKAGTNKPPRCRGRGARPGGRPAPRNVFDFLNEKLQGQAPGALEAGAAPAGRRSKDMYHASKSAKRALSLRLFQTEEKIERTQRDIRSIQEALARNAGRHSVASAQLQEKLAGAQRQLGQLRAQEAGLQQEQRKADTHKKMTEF
Method: as §1

For VPEWWWQGWDPHHVVE, the “phage ELISA signal ratio” value [1] was 6.99.

For WGWDEMLNDPEIMRIV, the “phage ELISA signal ratio” value [2] was 12.7, the “phage ELISA signal ratio” value [3] was 8.35 and the “phage ELISA signal ratio” value [4] was 7.63. The “phage ELISA signal ratio” value [5] was 6.83, the “phage ELISA signal ratio” value [6] was 6.44 and the “phage ELISA signal ratio” value [7] was 7.71. The “phage ELISA signal ratio” value [8] was 8.1, the “phage ELISA signal ratio” value [9] was 10.8 and the “phage ELISA signal ratio” value [10] was 7.66.

Source: the supplement of paper PMC7724964
